Screening data deposited in PubChem by National Center for Advancing Translational Sciences (NCATS).
A350 autofl = compounds fluorescent in Alexa 350 spectral region; max dye-equivalent concentration, M; 59,000 compounds, 11% hits; AID 590; Compound autofluorescence, 340/450 nm, Alexa 350 dye-equivalents; active compounds read high; in the data active = max dye-equivalent concentration above about 10 nM; inconclusive = mostly about 1.1 nM to 9.6 nM
AID923 = qHTS Assay for Allosteric/Competitive Inhibitors of Caspase-1: Spectroscopic Profiling in AFC Spectral Region; compound fluorescence, AFC spectral region (405/520 nm); Potency, µM (doses to about 57.5 µM), most hits filed as activators; 75,000 compounds, 1.1% hits; AID 923, 2007
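Baseline compound fluorescence (AFC region, 405 nm ex/520 nm em) taken from the intercept of kinetic reads with 50 nM caspase-1 and 5 uM Ac-WEHD-AFC; normalized to an on-plate AFC standard curve; compounds titrated up to 57 uM.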
4-MU autofl = compounds fluorescent in 4-MU spectral region; AID 589; 59,000 compounds, 11% hits; compound autofluorescence, 340/450 nm, 4-MU equivalents; active compounds read high; max dye-equivalent concentration, M; in the data active = max dye-equivalent concentration above about 10 nM; inconclusive = mostly about 1.1 nM to 9.6 nM
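Intrinsic fluorescence at 340/450 nm (ex/em) was read after 15 min at room temperature in pH 8.0, 100 mM Tris. Each compound concentration expressed as 4-MU-equivalent concentration from a six-point 4-MU standard series on each plate.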
HSD17B inhib = inhibitors of human HSD17B10 dehydrogenase; Q99714; recombinant HSD17B10, NADH fluorescence kinetic; 75,000 compounds, 7.6% hits; Potency, µM (highest dose often 57.1 µM), hits mostly inhibitors;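 also: the protocol describes HADH2 (HSD17B10) and not the HSD17B4 of the title; nearly all actives have a fitted effect of over 70% in size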
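His-tagged E. coli-expressed HADH2 at 20 nM in 100 mM Tris-HCl pH 9.0 with 0.01 % Tween-20, preincubated 15 min with compound at room temperature. Reaction with 1 mM NAD+ and 90 uM beta-hydroxybutyryl coenzyme A; NADH fluorescence (360/450 nm) read kinetically over 4 min, last minus first point.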
GBA mod = human lysosomal glucosylceramidase modulation; P04062; purified enzyme, resorufin glucoside fluorescence (screen aimed at inhibitors), 20 min; Potency, µM; 48,000 compounds, 1.1% hits; AID 360; in the data active = potency below about 15 µM; inconclusive = mostly about 16 µM to 33 µM;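 also: the screen sought inhibitors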
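Compounds titrated against 0.2 nM normal enzyme, 30 uM resorufin beta-D-glucopyranoside substrate, citrate/phosphate buffer with taurocholate and tween-20, pH 5.9. Reaction ran 20 min at room temperature; fluorescence (Ex 548/Em 600) gave AC50.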
HADH2 inh = HADH2 (human) dehydrogenase inhibition; recombinant HADH2, NADH fluorescence, beta-hydroxybutyryl-CoA; Potency, µM (highest dose often 57.1 µM), actives largely listed as inhibitors; 73,000 compounds, 3.4% hits; AID 886; also: nearly all actives have a fitted effect of over 60% in size
Target sequence (Q99714 whole entry, looked up, one chain of several): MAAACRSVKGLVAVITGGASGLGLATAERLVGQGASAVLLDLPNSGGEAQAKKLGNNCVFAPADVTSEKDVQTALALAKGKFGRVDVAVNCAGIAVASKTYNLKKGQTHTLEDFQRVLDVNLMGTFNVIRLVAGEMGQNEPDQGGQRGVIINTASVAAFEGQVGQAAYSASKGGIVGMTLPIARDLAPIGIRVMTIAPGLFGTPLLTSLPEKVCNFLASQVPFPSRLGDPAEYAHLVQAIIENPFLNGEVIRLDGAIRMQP
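20 nM HADH2 + cpd, 15 min RT; add 1 mM NAD+/90 uM beta-hydroxybutyryl-CoA; kinetic fluorescence 360/450 nm, 4 min. Tris-HCl pH 9.0, 0.01% Tween-20.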
A number is an active result; [ ] = remark or other dose. The list is not random: actives were taken first. Their share in the collection is about 13%. Unless noted, calls follow the shape of the dose curve; as a rule, active = well fitted curve in the direction sought with a large enough effect; inconclusive = small, poorly fitted or top-dose-only effect, or another doubt; inactive = no such curve, though single readings can be large; an effect the other way counts as inactive or inconclusive.

For COc1cc2cc(CN(Cc3cccnc3)C(=O)NCc3ccccc3)c(=O)[nH]c2cc1OC the results were A350 autofl 2.2e-07M, AID923 inactive, 4-MU autofl 2.5e-07M, HSD17B inhib 25µM, GBA mod inactive and HADH2 inh inactive.
COc1ccc(-n2c(=O)c(-c3cccs3)nc3cncnc32)cc1 was read as A350 autofl inactive, AID923 inactive, 4-MU autofl inactive, HSD17B inhib inactive and HADH2 inh inactive.
For CCN(CC)CCCN(Cc1cc2cc(OC)ccc2[nH]c1=O)C(=O)Nc1ccccc1 the results were A350 autofl 2.5e-07M, AID923 inactive, 4-MU autofl 2.1e-07M, HSD17B inhib 25µM, GBA mod inactive and HADH2 inh inactive.
CCc1ccc2[nH]c(=O)c(CN(CCN(C)C)C(=O)Nc3ccccc3OC)cc2c1 was read as A350 autofl inactive, AID923 inactive, 4-MU autofl inactive, HSD17B inhib inactive, GBA mod inconclusive and HADH2 inh inactive.
Screening COc1ccc(NC(=O)N(Cc2cc3cc(OC)ccc3[nH]c2=O)CC2CCCO2)cc1 (stereo not given) returned A350 autofl 5.4e-08M, AID923 inactive, 4-MU autofl 5.4e-08M, HSD17B inhib 32µM, GBA mod inactive and HADH2 inh inactive.
For CCCN(CCC)CCCNC(=O)c1cn(CCOC)c(=O)c2c1c1ccccc1n2C the results were A350 autofl 4.6e-07M, AID923 inactive, 4-MU autofl 4.4e-07M, HSD17B inhib 4µM, GBA mod inactive and HADH2 inh inactive.
Screening Cc1ccc(C)c2[nH]c(=O)c(CN(CCCN(C)C)C(=O)NCc3ccccc3)cc12 returned A350 autofl 1.2e-08M, AID923 inactive, 4-MU autofl inconclusive, HSD17B inhib inconclusive, GBA mod inactive and HADH2 inh inactive.
Screening COc1ccc(N(Cc2cc3ccccc3[nH]c2=O)C(=O)C2CCCO2)cc1 (stereo not given) returned A350 autofl inactive, AID923 inactive, 4-MU autofl inactive, HSD17B inhib inactive, GBA mod inactive and HADH2 inh inactive.
Screening O=C(OCc1cc2ccccc2[nH]c1=O)C1CCCO1 (stereo not given) returned A350 autofl inconclusive, AID923 inactive, 4-MU autofl inconclusive, HSD17B inhib inactive, GBA mod inactive and HADH2 inh inactive.
C=CC[C@@H]1C=C[C@@H](O/N=C\[C@@H](NS(=O)(=O)c2ccc(C)cc2)[C@H](C)/C=C\CC(=O)OC)[C@@H](CO)O1 was read as AID923 inactive[11.5 µM], HSD17B inhib inconclusive and HADH2 inh inactive[11.4 µM].
`O=C(O)c1cc2ccccc2c(Cc2c(O)c(C(=O)O)cc3ccccc23)c1O` gave A350 autofl inactive, AID923 inactive[11.5 µM], 4-MU autofl inactive and HADH2 inh inactive[11.4 µM].
`COc1ccc(NC(=O)N(CCN2CCCC2)Cc2cc3cc(OC)c(OC)cc3[nH]c2=O)cc1` gave A350 autofl 3.8e-08M, AID923 inactive, 4-MU autofl 3.9e-08M, HSD17B inhib inconclusive, GBA mod inactive and HADH2 inh inactive.
Cc1ccc2[nH]c(=O)c(COC(=O)C3CCCO3)cc2c1 (stereo not given) was read as A350 autofl 1.3e-08M, AID923 inactive, 4-MU autofl 1.1e-08M, HSD17B inhib inactive, GBA mod inactive and HADH2 inh inactive.
Screening Cc1ccc2cc(CN(CCN3CCOCC3)C(=O)NCc3ccccc3)c(=O)[nH]c2c1C returned A350 autofl inconclusive, AID923 inactive, 4-MU autofl inactive, HSD17B inhib inconclusive, GBA mod inactive and HADH2 inh inactive.
COc1ccc(NC(=O)N(CCCN(C)C)Cc2cc3cc(OC)ccc3[nH]c2=O)cc1 was read as A350 autofl 7.7e-08M, AID923 inactive, 4-MU autofl 7e-08M, HSD17B inhib 32µM, GBA mod inactive and HADH2 inh inactive.
CCCCN(CC)CCNC(=O)c1cc2c(=O)n(C)c3ccccc3c2n1C was read as AID923 inactive, HSD17B inhib 32µM and HADH2 inh inconclusive.
`COC(=O)[C@@]1(Cc2ccccc2)[C@H]2c3cc(C(=O)N4CCCC4)[nH]c3C[C@H]2CN1C(=O)c1ccccc1` gave AID923 inactive, HSD17B inhib inactive and HADH2 inh inactive.
`Cn1c(=O)c2c(ncn2C[C@@H](O)CO)n(C)c1=O` gave A350 autofl inactive, AID923 inactive, 4-MU autofl inactive, HSD17B inhib inactive and HADH2 inh inactive.
`CCOc1ccc(N(Cc2cc3cc(OC)ccc3[nH]c2=O)C(=O)C2CCCO2)cc1` (stereo not given) gave A350 autofl 3.9e-07M, AID923 inactive, 4-MU autofl 3e-07M, HSD17B inhib 32µM, GBA mod inactive and HADH2 inh inactive.
CCC(=O)N(CCc1ccccc1C)Cc1cc2cc3c(cc2[nH]c1=O)OCO3 was read as A350 autofl 8.2e-08M, AID923 inactive, 4-MU autofl 8.8e-08M, HSD17B inhib inconclusive, GBA mod inactive and HADH2 inh inactive.
`CC(=O)N(Cc1cccnc1)Cc1cc2ccc(C)cc2[nH]c1=O` gave A350 autofl inconclusive, AID923 inactive, 4-MU autofl inactive, HSD17B inhib inconclusive, GBA mod inactive and HADH2 inh inactive.
CCN(CC)CCNC(=O)c1cc2c(=O)n(C)c3ccccc3c2n1C was read as AID923 inactive, HSD17B inhib 25µM and HADH2 inh inconclusive.
Screening COc1cccc(/C=N/NC(=O)c2cc(-c3ccc(C)cc3)n[nH]2)c1O returned AID923 inactive, HSD17B inhib inactive and HADH2 inh inactive.
`CN(C)CCNC(=O)c1cc2c(=O)n(C)c3ccccc3c2n1C` gave AID923 inactive, HSD17B inhib inconclusive and HADH2 inh inconclusive.
For CCCN(CCC)CCCNC(=O)c1cc2c(=O)n(C)c3ccccc3c2n1C the results were AID923 inactive, HSD17B inhib 32µM and HADH2 inh inactive.
`O=C(NCc1ccccc1)N(Cc1cc2cc3c(cc2[nH]c1=O)OCO3)CC1CCCO1` (stereo not given) gave A350 autofl 3.1e-07M, AID923 inactive, 4-MU autofl 3.6e-07M, HSD17B inhib 25µM, GBA mod inconclusive and HADH2 inh inconclusive.
CCN(CC)CCCN(Cc1cc2cc(OC)ccc2[nH]c1=O)C(=O)Nc1ccc(F)cc1 was read as A350 autofl 1.3e-07M, AID923 inactive, 4-MU autofl 1.7e-07M, HSD17B inhib inconclusive, GBA mod inactive and HADH2 inh inactive.
For CCN(CC)CCCNC(=O)c1cc2c(=O)n(C)c3ccccc3c2n1C the results were AID923 inactive, HSD17B inhib 32µM and HADH2 inh inactive.
COc1ccc2[nH]c(=O)c(CN(CCN(C)C)C(=O)NCc3ccccc3)cc2c1 was read as A350 autofl 2.6e-07M, AID923 inactive, 4-MU autofl 2.7e-07M, HSD17B inhib 32µM, GBA mod inactive and HADH2 inh inactive.
